Measurements as given in PubChem BioAssay AID1030 (National Center for Advancing Translational Sciences (NCATS), 2008).
Among all 220,000 compounds or so, about 16,000 (7.3%) were called active. About 25% were inconclusive and are not listed. Calls come from the whole dose curve; as a rule, active = well fitted inhibition curve with a large enough effect (not every such curve was filed as active); inconclusive = small, poorly fitted or top-dose-only effect, or another doubt; inactive = no such curve, though single readings can be large or run the other way. Shown is part of a subset that was picked to be rich in actives.

molecular target: Aldehyde dehydrogenase 1A1 (Homo sapiens) (UniProt P00352); experiment: qHTS Assay for Inhibitors of Aldehyde Dehydrogenase 1 (ALDH1A1); conditions: Purified ALDH1A1, NADH fluorescence, propionaldehyde substrate; series mostly up to 75.3 µM; activity, negative = inhibition: at the top concentration;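 for activity, negative = inhibition: plate controls were no enzyme wells and a reference inhibitor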
Potency is the fitted concentration of half-maximal effect.

Chain of Aldehyde dehydrogenase 1A1 (Homo sapiens) (P00352 whole entry, looked up): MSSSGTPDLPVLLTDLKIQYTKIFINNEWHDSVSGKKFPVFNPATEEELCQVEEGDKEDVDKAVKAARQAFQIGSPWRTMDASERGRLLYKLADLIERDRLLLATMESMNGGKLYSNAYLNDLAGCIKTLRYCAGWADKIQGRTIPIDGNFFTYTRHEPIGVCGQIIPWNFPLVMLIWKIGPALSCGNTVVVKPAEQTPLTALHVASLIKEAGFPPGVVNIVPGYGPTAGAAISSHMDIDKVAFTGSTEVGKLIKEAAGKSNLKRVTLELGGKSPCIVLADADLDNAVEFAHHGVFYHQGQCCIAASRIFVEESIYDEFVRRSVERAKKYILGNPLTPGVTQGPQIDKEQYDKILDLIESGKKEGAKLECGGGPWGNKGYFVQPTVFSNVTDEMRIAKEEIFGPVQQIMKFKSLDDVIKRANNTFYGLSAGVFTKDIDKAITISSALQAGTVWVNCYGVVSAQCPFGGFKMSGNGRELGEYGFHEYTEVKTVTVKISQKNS

activity, negative = inhibition, inactive:
CCOc1ccc(C(=O)Nc2cc(OC)ccc2OC)cc1 10.8%
CN1CCN(/N=C/c2ccc(C#N)cc2)CC1 -6.72%
CN(CC(=O)NC1CCCC1)S(=O)(=O)c1cnc[nH]1 15.3%
CC(C)(C)n1ncc2c(=O)n(Cc3ccc(Cl)cc3)cnc21 10.7%
CCOC(=O)C1C(=O)NCC1c1ccccc1 (stereo unspecified) 6.09%
CCn1c(SCC(=O)NCC2CCCO2)nc2cc(S(=O)(=O)N3CCCCC3)ccc21 (stereo unspecified) -10.7%
COc1cc(C)c(S(=O)(=O)N2CCOCC2)c(C)c1C 1.4%
Cc1cc(/C=C2/SC(=O)N(CC(=O)N3CCCC3)C2=O)ccc1N1CCOCC1 5.53%
O=C(Nc1ccccc1C(=O)N1CCCCCC1)c1ccccc1Cl 0.473%
COc1ccc(C2C(C#N)=C(N)N(c3ncn[nH]3)C3=C2C(=O)CCC3)cc1 (stereo unspecified) -2.36%
Cc1ccc(C(=O)c2c(NC(=O)c3ccncc3)sc3c2CCCC3)cc1 5.45%
CC1(C)C(C=C(Cl)Cl)C1C(=O)N(Cc1ccc(Cl)cc1)C1CCS(=O)(=O)C1 (stereo unspecified) -1.61%
CC1(C)CC(N(Cc2ccccc2)C(=O)Cc2ccccc2)CCO1 (stereo unspecified) 8.75%
O=[N+]([O-])c1cc(Br)c(O)c(/C=N/Nc2nc3ccccc3s2)c1 1.2%
COCCOC(=O)C1=C(C)NC(=O)NC1c1ccc(Cl)cc1 (stereo unspecified) -3.24%
CN1CCNC(=O)C1CC(=O)N1CC=C(c2ccc(F)cc2)CC1 (stereo unspecified) 1.45%
CCOC(=O)C1(Cc2cccc(OC)c2)CCN(C(C)COC)CC1 (stereo unspecified) -9.4%
COc1cc(C(=O)N2CCOCC2)cc(OC)c1OC 12.8%
Fc1cc(F)c2nc(N3CCOCC3)sc2c1 7.48%
CC1CC(C)CN(CCC(=O)Nc2ccc3c(c2)CCC3)C1 (stereo unspecified) -9.83%
CC(C)OC(=O)CN1C(=O)c2ccccc2C1=O 8.21%
CCOc1ccc(NC(=O)c2cc(C)nc3ccccc23)cc1 0.296%
COc1cc2sc(C)nc2cc1C -4.43%
Cc1nnc(SC(C(=O)Nc2cc(Cl)cc(Cl)c2)c2ccccc2)[nH]c1=O (stereo unspecified) 0.635%
CC(C)(C)NC(=O)c1ccc(Cn2cc(C(F)(F)F)ccc2=O)cc1 1.97%
CCCCOC(=O)Cn1c(=O)n(CC(=O)OCCCC)c2cc(C)ccc21 -4.24%
Cn1c(SCC(=O)NC2CCCCC2)nnc1-c1ccc(N)cc1 4.84%
CC(=O)c1cc(C#N)c(SCC(=O)Nc2nccs2)nc1C 2.59%
Cc1[nH]c2ccccc2c1CCN(Cc1cccs1)C(=S)NC(C)(C)C 8.44%
CCOC(=O)c1c(Cc2ccc(Cl)cc2)c[nH]c1C -2.42%
O=C(CCN1C(=O)COc2ccccc21)NCCCN1CCN(c2ccc(F)cc2)CC1 8.59%
Cc1cccc(NC(=O)c2cccc(C(F)(F)F)c2)c1 4.83%
CCOC(=O)C1=C(O)CSC1=Nc1cccc(Cl)c1 3.32%
COC(=O)c1cc(NC(=O)c2cccnc2)ccc1N1CCOCC1 12.4%
C/C(=N\NC(=O)c1cccnc1)c1ccc(-c2ccccc2)cc1 17.9%
O=C(Nc1ccccc1C(=O)N1CCOCC1)c1ccc(CSc2ccccc2)cc1 5.23%
CC1CCN(c2ccc(S(=O)(=O)Nc3cc(C(=O)O)cc(C(=O)O)c3)cc2[N+](=O)[O-])CC1 5.01%
Cc1cc(C)n(Cc2cnc(N3CCOCC3)s2)n1 1.49%
CC1CCCN(C(=O)Cn2c(=O)oc3ccccc32)C1 (stereo unspecified) 0.199%
O=C(COc1ccc(Br)cc1F)NC1CCN(Cc2ccccc2)CC1 6.09%

Potency, active:
CCCCn1c(O)c(N=NC(=O)Cn2c(C(F)(F)F)nc3ccccc32)c2ccccc21 4.47 µM
Nc1ncc(-c2cc3ccccc3oc2=O)s1 11.2 µM
COc1ccc(C(=O)NC(=S)NNC(=O)CCc2ccccc2)cc1 25.1 µM
COc1cc(C(=O)NC(=S)NCc2ccco2)cc(OC)c1OC 5.01 µM
COc1ccc(OC)c(S(=O)(=O)NCCC(C)C)c1 14.1 µM
Cc1cccc2cc(CN(Cc3ccc4c(c3)OCO4)Cc3nnnn3C3CCCC3)c(=O)[nH]c12 11.2 µM
Cc1cc(C)nc(NC(=O)Nc2ccccc2C(F)(F)F)n1 35.5 µM
CCCCC(=O)Nc1nc(C)c(-c2csc(Nc3ccc(Cl)cc3)n2)s1 11.2 µM
O=C(CSC1=Nc2ccccc2C2=NC(CC(=O)NCc3ccco3)C(=O)N12)NCc1ccco1 (stereo unspecified) 7.94 µM
N#C/C(=C/c1cccc([N+](=O)[O-])c1)c1nnc2n1CCCCC2 20 µM
NC(CSC12CC3CC(CC(C3)C1)C2)C(=O)O (stereo unspecified) 12.6 µM
